In the supplement of paper PMC6805474 one finds XTT viability, phenotypic severity score and drug effect data, which are given here for 21 compounds.

For test [1], the system named is Schistosoma mansoni schistosomula (LE). Put plainly: XTT viability relative to DMSO control; higher = more viable (less active). Conditions: 72 h; 10 µM. As for the experimental part:
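XTT/PMS was then added for a further 24 h (72 h total) and A450 was read. % viability = (sample - heat-killed control)/(DMSO control - heat-killed control) x 100, from duplicate wells in two independent experiments.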

For test [2], the system named is Schistosoma mansoni schistosomula (NMRI). As to the kind of experiment: phenotypic severity score (0-4); higher = more antischistosomal effect, active = 2 or more. Conditions: 10 µM.
The test system of test [3] is Schistosoma mansoni schistosomula (Liberian). As to the kind of experiment: drug effect (1 - score/DMSO control score) (fraction); higher = more antischistosomal effect, active = 0.5 or more; extreme values may be limits of the assay. The note with it: 10 µM. Put shortly: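 Drug effect was calculated by comparing the mean score of the test wells with the mean score of the DMSO wells, and any negative value was set to zero. Duplicate wells of 50 Liberian-strain S. mansoni schistosomula, mechanically transformed from cercariae and pre-incubated at least 12 h, received 10 µM compound in Medium 199 with 5% FCS at 37 °C, 5% CO2, with 0.1% DMSO in the comparison wells. Visual scoring at 10× took place at 24, 48 and 72 h on a quarter-point scale from 3 (normal) to 0 (dead), and a plate counted only if its DMSO wells averaged at least 2.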
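Throughout, for phenotypic severity score (0-4): visual microscopic scoring of shape, motility and density changes versus 0.5% DMSO solvent controls, one point per descriptor, degeneracy or death scored 4, mean of duplicate wells.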

Regarding `CN1CCN(c2nccc3[nH]c(-c4cccc(F)c4)cc23)CC1`, in test [1], the XTT viability amounted to 66.3%. The phenotypic severity score in test [2] (24 h) was 0 (inactive); in test [2] (48 h), 2 (active); in test [2] (72 h) it was 4 (active). Further, the drug effect in test [3] (24 h) is 0.0909 (inactive); in test [3] (48 h), 0.1 (inactive); in test [3] (72 h), 0.158 (inactive).
Turning to `COc1nc2ccc(Br)cc2cc1[C@@H](c1ccccc1)[C@@](O)(CCN(C)C)c1cccc2ccccc12`, the XTT viability in test [1] turned out to be 7.23%. Also, the phenotypic severity score in test [2] (24 h) is 2 (active); in test [2] (48 h) it was 4 (active); in test [2] (72 h) it was 4 (active). Besides, the results for the drug effect in test [3] (24 h), in test [3] (48 h) and in test [3] (72 h) were 0.318 (inactive), 0.8 (active) and 0.945 (active), respectively.
Consider `O=C(Nc1ccnc(-c2cccnc2)n1)c1cc(C(F)(F)F)cc(C(F)(F)F)c1`, for which the XTT viability in test [1] worked out at 91%. Moreover, the phenotypic severity score in test [2] (24 h), in test [2] (48 h) and in test [2] (72 h) was 0 (inactive) throughout. Also, the drug effect in test [3] (24 h) was 0.1 (inactive); in test [3] (48 h), 0.0811 (inactive); in test [3] (72 h), 0.111 (inactive).
On to `Cc1ccc(C(=O)Nc2ccc(S(=O)(=O)O)c3cc(S(=O)(=O)O)cc(S(=O)(=O)O)c23)cc1NC(=O)c1cccc(NC(=O)Nc2cccc(C(=O)Nc3cc(C(=O)Nc4ccc(S(=O)(=O)O)c5cc(S(=O)(=O)O)cc(S(=O)(=O)O)c45)ccc3C)c2)c1`, for which the XTT viability in test [1] turned out to be 94.8%. Also, the phenotypic severity score in test [2] (24 h), in test [2] (48 h) and in test [2] (72 h) was 0 (inactive) in each case. For the same compound, the results for the drug effect in test [3] (24 h), in test [3] (48 h) and in test [3] (72 h) were 0.15 (inactive), 0.297 (inactive) and 0.389 (inactive), respectively.
`O=C(Nc1nc(-c2ccccn2)cs1)c1cncn1-c1ccccc1`: the XTT viability in test [1] is 68.7%. For the same compound, the phenotypic severity score in test [2] (24 h), in test [2] (48 h) and in test [2] (72 h) was 0 (inactive) in each case. For the same compound, the drug effect in test [3] (24 h) is 0.0909 (inactive); in test [3] (48 h) it was 0.15 (inactive); in test [3] (72 h), 0.236 (inactive).
Consider `CC[C@H](CO)NCCN[C@H](CC)CO`, for which, in test [1], the XTT viability was 78.3%. The phenotypic severity score in test [2] (24 h), in test [2] (48 h) and in test [2] (72 h) was 0 (inactive) in each case. Further, the figures for the drug effect in test [3] (24 h), in test [3] (48 h) and in test [3] (72 h) were 0.15 (inactive), 0.135 (inactive) and 0.278 (inactive), respectively.
`Nc1ncnc2[nH]nc(Cc3cccc4ccccc34)c12`: the XTT viability in test [1] amounted to 94.1%. Moreover, the values for the phenotypic severity score in test [2] (24 h), in test [2] (48 h) and in test [2] (72 h) were 1 (inactive), 2 (active) and 3 (active), respectively. The drug effect was 0.243 (inactive) in test [3] (24 h), 0.333 (inactive) in test [3] (48 h) and 0.562 (active) in test [3] (72 h).
Turning to `COC(=O)C1=C(C)NC(C)=C(C(=O)OC(C)C)C1c1cccc2nonc12` (configuration not stated), in test [1], the XTT viability is 63.2%. Also, the phenotypic severity score in test [2] (24 h) is 2 (active); in test [2] (48 h), 0 (inactive); in test [2] (72 h), 0 (inactive). The drug effect in test [3] (24 h) is 0.15 (inactive); in test [3] (48 h), 0.189 (inactive); in test [3] (72 h), 0.111 (inactive).
On to `O=C(CCC1CCCCC1)Nc1cccc(-c2nnc(-c3ccco3)o2)c1`, for which, in test [1], the XTT viability came to 145%. Also, the values for the phenotypic severity score in test [2] (24 h), in test [2] (48 h) and in test [2] (72 h) were 2 (active), 4 (active) and 4 (active), respectively. Further, the results for the drug effect in test [3] (24 h), in test [3] (48 h) and in test [3] (72 h) were 0.182 (inactive), 0.2 (inactive) and 0.167 (inactive), respectively.
Take `COCC(C)NC(=O)CSc1ncnc2sc(-c3ccccc3)cc12` (configuration not stated): the XTT viability in test [1] is 93.6%. The phenotypic severity score in test [2] (24 h), in test [2] (48 h) and in test [2] (72 h) was 0 (inactive) in each case. Also, the drug effect in test [3] (24 h) is 0.1 (inactive); in test [3] (48 h), 0.135 (inactive); in test [3] (72 h), 0.111 (inactive).
Take `COc1ccccc1C(C)NCC(=O)Nc1cc(C(F)(F)F)ccc1Cl` (configuration not stated): the XTT viability in test [1] was 67.7%. Further, the phenotypic severity score in test [2] (24 h), in test [2] (48 h) and in test [2] (72 h) was 0 (inactive) throughout. In addition, the drug effect in test [3] (24 h) was 0.15 (inactive); in test [3] (48 h), 0.135 (inactive); in test [3] (72 h) it was 0.278 (inactive).
On to `O=C(NC1CCN(c2ccnc3ccccc23)C1)c1cccc(C(F)(F)F)c1` (configuration not stated), for which the XTT viability in test [1] is 103%. Moreover, the phenotypic severity score in test [2] (24 h), in test [2] (48 h) and in test [2] (72 h) was 0 (inactive) throughout. For the same compound, the drug effect in test [3] (24 h) was 0.135 (inactive); in test [3] (48 h), 0.556 (active); in test [3] (72 h), 0.938 (active).
In the case of `COc1cccn2c(C(=O)N3CCCCC3)c(C(F)(F)F)nc12`, in test [1], the XTT viability is 95.7%. Besides, the phenotypic severity score in test [2] (24 h), in test [2] (48 h) and in test [2] (72 h) was 0 (inactive) each time. Besides, the results for the drug effect in test [3] (24 h), in test [3] (48 h) and in test [3] (72 h) were 0.182 (inactive), 0.2 (inactive) and 0.127 (inactive), respectively.
As to `C[C@H]1c2cccc(O)c2C(=O)C2=C(O)[C@]3(O)C(=O)C(C(N)=O)=C(O)[C@@H](N(C)C)[C@@H]3[C@@H](O)[C@@H]21`, the XTT viability in test [1] stood at 165%. Also, the phenotypic severity score in test [2] (24 h), in test [2] (48 h) and in test [2] (72 h) was 0 (inactive) each time. Moreover, the drug effect in test [3] (24 h) is 0.2 (inactive); in test [3] (48 h) it was 0.297 (inactive); in test [3] (72 h), 0.222 (inactive).
In the case of `CCS(=O)(=O)N(Cc1ccco1)Cc1cc2ccc(C)cc2nc1O`, the XTT viability in test [1] was determined as 55.5%. The phenotypic severity score in test [2] (24 h) was 0 (inactive); in test [2] (48 h), 1 (inactive); in test [2] (72 h), 0 (inactive). In addition, the drug effect in test [3] (24 h) was 0.2 (inactive); in test [3] (48 h) it was 0.333 (inactive); in test [3] (72 h), 0.5 (active).
Consider `COC(=O)c1cccc2oc(-c3cccc(OC)c3NC(=O)c3cc(-c4ccccc4)on3)nc12`, for which the XTT viability in test [1] was 88.1%. Also, the phenotypic severity score in test [2] (24 h), in test [2] (48 h) and in test [2] (72 h) was 0 (inactive) throughout. The drug effect is 0.351 (inactive) in test [3] (24 h), 0.333 (inactive) in test [3] (48 h) and 0.312 (inactive) in test [3] (72 h).
Take `O=C(Nc1cccnc1)c1c(O)c2cccc3c2n(c1=O)CC3`: in test [1], the XTT viability was determined as 118%. Further, the phenotypic severity score in test [2] (24 h), in test [2] (48 h) and in test [2] (72 h) was 0 (inactive) in each case. The drug effect is 0.182 (inactive) in test [3] (24 h), 0.2 (inactive) in test [3] (48 h) and 0.0727 (inactive) in test [3] (72 h).
In the case of `c1ccc(C[C@@H]2CN(c3nccc(Oc4ccc(-n5ccnc5)cc4)n3)CCN2)cc1`, the XTT viability in test [1] was found to be 94.4%. Further, the phenotypic severity score in test [2] (24 h), in test [2] (48 h) and in test [2] (72 h) was 0 (inactive) in each case. Besides, the figures for the drug effect in test [3] (24 h), in test [3] (48 h) and in test [3] (72 h) were 0.1 (inactive), 0.111 (inactive) and 0.188 (inactive), respectively.
For the compound `c1ccc(Oc2ccc(-c3cc(N4CCOCC4)[nH]n3)cc2)cc1`, the XTT viability in test [1] amounted to 112%. For the same compound, the phenotypic severity score in test [2] (24 h), in test [2] (48 h) and in test [2] (72 h) was 0 (inactive) throughout. The drug effect is 0.15 (inactive) in test [3] (24 h), 0.297 (inactive) in test [3] (48 h) and 0.152 (inactive) in test [3] (72 h).
Turning to `Nc1cccnc1Nc1ccc(Cl)cc1`, the XTT viability in test [1] was 157%. Moreover, the phenotypic severity score in test [2] (24 h), in test [2] (48 h) and in test [2] (72 h) was 0 (inactive) throughout. Moreover, the drug effect in test [3] (24 h) was 0.15 (inactive); in test [3] (48 h), 0.278 (inactive); in test [3] (72 h) it was 0.375 (inactive).
For `Cc1cc(NCCc2ccccc2)nc(NC(=N)Nc2ccc(Cl)cc2)n1`, the XTT viability in test [1] turned out to be 8.5%. In addition, the phenotypic severity score in test [2] (24 h), in test [2] (48 h) and in test [2] (72 h) was 4 (active) throughout. The drug effect in test [3] (24 h), in test [3] (48 h) and in test [3] (72 h) was 1 (active) each time.
